Assay results: PubChem BioAssay (NCI)
Values joined by “and” are separate entries in the source; they are usually repeats but may differ in a detail not shown here. Equal values may be shown once. About 83,000 compounds went through this panel and 20% of them were active in at least one assay; those are over-represented in the sample as a whole.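 Values shown are percent growth following 48 h exposure of cells in 96-well plates to a single concentration of compound; below 10 was considered active.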 Active and inactive are the calls of the source.

System: MDA-MB-468 breast
Experiment: NCI-60 one-dose screen, 48 h (100 = growth as untreated, 0 = no growth, -100 = all killed)
Conditions: 10 µM unless noted

Row | Structure (SMILES) | growth
1 | CCCCCCNC(=O)Oc1ccc(/C(=C(/C)c2ccccc2)c2ccc(OCCN(C)C)cc2)cc1 | 71.5% (inactive)
2 | O=C(CSc1nc2ccccc2[nH]1)Nc1cccc(Cl)c1 | 113% (inactive)
3 | O=C(CCSc1nnc2n(Cc3ccccc3)c(=O)c3c4c(sc3n12)CCCC4)N1CCN(c2ccccc2)CC1 | 101% (inactive)
4 | COc1cc(-c2cc3ncccc3c3nc(OCCN(C)C)c4cccnc4c23)cc(OC)c1OC | -6.09% (active)
5 | CCN(CC)CC(C)Nc1ccc(C)c2sc3ccccc3c(=O)c12 (stereo not given) | 57.7% (inactive)
6 | CCOc1nc(-c2ccccc2)cc2c(O)c(C(=O)NCCCO)[nH]c(=O)c12 | 95% (inactive)
7 | OC1CCN(CCCOc2c3ccc(Cl)cc3nc3c2oc2ccccc23)CC1 | -43.9% (active)
8 | COc1cccc2c(N=NC(=O)c3ccc(S(N)(=O)=O)cc3)c(O)[nH]c12 | 101% (inactive)
9 | Cc1nn(-c2ccccc2)c(Oc2ccccc2)c1/C=N/NC(=O)Cn1c(=O)sc2ccccc21 | 13.7% (inactive)
10 | CCC(=O)Nc1ccc(-c2nc(-c3cccc(OC)c3)c(-c3ccnc(Br)c3)[nH]2)cc1 | 38.9% (inactive)
11 | CCOC(=O)Nc1ccc(-c2nc(-c3cccc(OCCN4CCOCC4)c3)c(-c3ccnc(Br)c3)[nH]2)cc1 | 33.9% (inactive)
12 | O=[N+]([O-])c1ccc(Nc2nc(NCCN3CCOCC3)ncc2[N+](=O)[O-])cc1 | 70.8% (inactive)
13 | O=c1cc(-c2ccccc2)oc2cc(OCc3cn(Cc4ccc(F)cc4)nn3)cc(OCc3cn(Cc4ccc(F)cc4)nn3)c12 | 38.7% (inactive)
14 | COc1ccc(-c2nc(N=Nc3c(O)[nH]c4ccccc34)nc(N3CCOCC3)c2C#N)cc1 | 71% (inactive)
15 | CCOC(=O)c1cn2ncnc(Oc3ccc(NC(=O)NCCN(C)C)c(Cl)c3)c2c1C | 67.4% (inactive)
16 | CCN(CC)CCNC(=O)c1ccc(NCN2C(=O)NC(c3ccccc3)(c3ccccc3)C2=O)cc1 | 101% (inactive) and 111% (inactive)
17 | COc1cc(OC)c(C(=O)/C=C/c2cccc(C(F)(F)F)c2)c(OC)c1 | -9.39% (active)
18 | CC1CN(CC(O)c2ccc(Br)cc2)CCO1 (stereo not given) | 115% (inactive)
19 | COc1ccc([N+](=O)[O-])c(C(=O)O)c1 | 96.4% (inactive)
20 | COc1ccc(C2=NN(C(C)=O)C(c3cn(-c4ccccc4)nc3-c3ccc(Cl)cc3)C2)cc1 (stereo not given) | -1.41% (active)
21 | C[C@H]1O[C@@H](O[C@H]2[C@@H](O)C[C@H](O[C@H]3[C@@H](O)C[C@H](O[C@H]4CC[C@]5(C)C6CC[C@]7(C)[C@@H](C8=CC(=O)OC8)CC[C@]7(O)C6CC[C@@H]5C4)O[C@@H]3C)O[C@@H]2C)C[C@H](O)[C@@H]1O (stereo not given in full) | -60% (active)
22 | COc1ccccc1/C=C/C(=O)Nc1ccc(F)cc1 | 105% (inactive)
23 | N#CN1CC[C@H](C(=O)Nc2ncc(-c3ccccc3)s2)C1 | -49.9% (active)
24 | Brc1cccc(-c2cc(-c3cnc4c(c3)OCCO4)n[nH]2)c1 | 7.76% (active)
25 | O=C(CSc1nc(-c2ccccc2)[nH]c1S(=O)(=O)c1ccccc1)NC1CC1 | 4.04% (active)
26 | Cc1cc(O)cc(-c2c(-c3ccnc(-c4cccnc4)c3)cnn2C)c1 | 48.1% (inactive)
27 | Fc1ccc(NC(=S)c2ccccc2)cc1 | 97.5% (inactive)
28 | COC(=O)/C=C1/SC(=Nc2cccc(OC)c2)N(CCc2c[nH]c3ccc(O)cc23)C1=O | 49.3% (inactive)
29 | CN(C)CCCN(c1nc(C(Cl)(Cl)Cl)ns1)c1nc(C(Cl)(Cl)Cl)ns1 | 14.5% (inactive)
30 | O=c1c2cc(Cl)ccc2oc2ccc(OCCCCCN3CCCCCC3)cc12 | 74.1% (inactive)
